Source: ChEMBL document CHEMBL1961873, “Compounds: GSK PKIS; Assays: Nanosyn kinase panel” (2012)
Where “and” joins values, the source holds several entries; their conditions need not be identical. Equal entries are not always repeated.

The molecules below were run against T1, Mitogen-activated protein kinase 12 (Homo sapiens) (UniProt P53778). Conditions: at 0.1 µM.
T1 sequence (whole entry): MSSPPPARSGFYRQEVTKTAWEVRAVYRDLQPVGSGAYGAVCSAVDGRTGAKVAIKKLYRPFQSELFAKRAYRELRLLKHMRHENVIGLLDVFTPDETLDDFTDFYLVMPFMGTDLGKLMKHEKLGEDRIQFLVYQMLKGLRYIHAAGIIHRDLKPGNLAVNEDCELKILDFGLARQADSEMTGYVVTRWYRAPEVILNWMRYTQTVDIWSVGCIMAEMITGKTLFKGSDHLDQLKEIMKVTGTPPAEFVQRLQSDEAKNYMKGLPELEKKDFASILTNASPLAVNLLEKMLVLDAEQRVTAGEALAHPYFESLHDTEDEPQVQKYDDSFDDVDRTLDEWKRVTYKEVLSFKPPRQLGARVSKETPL

Question: With `O=C(O[C@H]1CN[C@H](C#Cc2cc3ncnc(Nc4ccc5c(cnn5Cc5ccccc5)c4)c3s2)C1)N1CCOCC1` as the molecule, how does the inhibition read?
Answer: -1.24%

Question: `Cn1c(-c2nonc2N)nc2cnccc21` was tested. Which inhibition did it give?
Answer: 2.62%

Question: With `Nc1ncnc2occ(-c3ccc(NC(=O)Nc4cc(C(F)(F)F)ccc4F)cc3)c12` as the molecule, how does the inhibition read?
Answer: 15% and 4.47%

Question: For `O=C(Nc1n[nH]c2nnc(-c3cccnc3)cc12)C1CC1`, which inhibition is on record?
Answer: 0.25%

Question: For `COc1ccc2ncn(-c3cc(O[C@H](C)c4ccccc4C(F)(F)F)c(C(N)=O)s3)c2c1`, which inhibition is on record?
Answer: 0.21%

Question: With `CCOc1ccc2c(-c3ccnc(Nc4cc(OC)cc(C(F)(F)F)c4)n3)cnn2n1` as the molecule, how does the inhibition read?
Answer: 3.42%

Question: With `c1ccc(-c2n[nH]cc2-c2ccnc(-c3ccc(OCCn4ccnc4)cc3)c2)nc1` as the molecule, how does the inhibition read?
Answer: 1.96%

Question: For `CCN1CCC(C(=O)Nc2n[nH]c3nnc(-c4cccc(F)c4F)cc23)CC1`, which inhibition is on record?
Answer: -0.79%

Question: With `Nc1nonc1-c1nc2cnccc2n1C1CC1` as the molecule, how does the inhibition read?
Answer: 3.64% and 2.61%

Question: With `O=C1Nc2ccccc2/C1=C1\CCc2cc(O)ccc21` as the molecule, how does the inhibition read?
Answer: 4.33%

Question: For `NC(=O)c1ccc2c(-c3ccnc(NCCCO)n3)c(-c3ccc(F)cc3)nn2c1`, which inhibition is on record?
Answer: 2.09%

Question: `NS(=O)(=O)c1ccc(N/N=C2\C(=O)Nc3cccc(CCc4ccncc4)c32)cc1` was tested. Which inhibition did it give?
Answer: 0.4%

Question: How did the inhibition turn out when `FC(F)(F)CNc1nccc(-c2cnn3ncccc23)n1` was run?
Answer: 1.83%

Question: For `COc1ccc(-c2nn3ncccc3c2-c2ccnc(Nc3ccc(F)c(F)c3)n2)cc1`, which inhibition is on record?
Answer: 4.66%

Question: For `c1cnn2ncc(-c3ccnc(NCCCN4CCOCC4)n3)c2c1`, which inhibition is on record?
Answer: -0.08%

Question: `COc1cc(Nc2ncc(-c3ccccc3)o2)cc(OC)c1` was tested. Which inhibition did it give?
Answer: 3.61%

Question: With `CCS(=O)(=O)c1ccc(OC)c(Nc2ncc(-c3cccc(C(C)=O)c3)o2)c1` as the molecule, how does the inhibition read?
Answer: -1.65%

Question: Which inhibition does the source give for `COC(=O)Nc1nc2ccc(Oc3ccc(NC(=O)Nc4cc(C(F)(F)F)ccc4F)cc3)cc2s1` here?
Answer: 0.98%

Question: Which inhibition does the source give for `COc1ccc(Nc2ncc(-c3ccccc3)o2)cc1OC` here?
Answer: 4.1%

Question: Which inhibition does the source give for `NS(=O)(=O)c1cccc(N/C=C2\C(=O)Nc3ccccc32)c1` here?
Answer: 1.32%

Question: `COc1cc(N2CCN(C(C)C)CC2)ccc1Nc1nc(Nc2cccc3ncccc23)c2cc[nH]c2n1` was tested. Which inhibition did it give?
Answer: -0.18%

Question: Which inhibition does the source give for `COc1cc(N2CCN(C(C)C)CC2)ccc1Nc1nc(Nc2cccc(F)c2C(=O)O)c2cc[nH]c2n1` here?
Answer: 0.95%

Question: With `CN1CCC(C(=O)Nc2n[nH]c3nc(-c4ccc(O)cc4)c(Br)cc23)CC1` as the molecule, how does the inhibition read?
Answer: 4.48% and 2.47%

Question: For `O=C(O[C@H]1CN[C@H](C#Cc2cc3ncnc(Nc4ccc(OCc5cccc(F)c5)c(Cl)c4)c3s2)C1)N1CCOCC1`, which inhibition is on record?
Answer: 3.76%

Question: `CN(C)CCNC(=O)Nc1ccc(N(C)c2ccnc(Nc3ccc(CS(C)(=O)=O)cc3)n2)cc1` was tested. Which inhibition did it give?
Answer: -0.76%

Question: How did the inhibition turn out when `NS(=O)(=O)c1ccc(N/N=C2\C(=O)Nc3ccc(C(=O)NCc4ccncc4)cc32)cc1` was run?
Answer: -1.11%

Question: For `Fc1ccc(Nc2nccc(-c3c(-c4ccc(C(F)(F)F)cc4)nn4ncccc34)n2)cc1F`, which inhibition is on record?
Answer: 5.22%

Question: For `CC1(C)CC(n2cnc(-c3ccc(F)cc3)c2-c2ccnc(N)n2)CC(C)(C)N1`, which inhibition is on record?
Answer: 0.38%

Question: How did the inhibition turn out when `Cc1c2ccc(N(C)c3ccnc(Nc4cccc(S(N)(=O)=O)c4)n3)cc2nn1C` was run?
Answer: 5.17%

Question: `CN1CCC(n2cnc(-c3ccc(F)cc3)c2-c2ccnc(NCCO)n2)CC1` was tested. Which inhibition did it give?
Answer: 3.94%

Question: With `CS(=O)(=O)CCNCc1ccc(-c2ccc3ncnc(Nc4ccc(OCc5ccccc5)cc4)c3c2)o1` as the molecule, how does the inhibition read?
Answer: 2.39%

These molecules were tested against T1, Mitogen-activated protein kinase 12 (Homo sapiens). Conditions: at 1 µM.

Question: With `O=C(O[C@H]1CN[C@H](C#Cc2cc3ncnc(Nc4ccc5c(cnn5Cc5ccccc5)c4)c3s2)C1)N1CCOCC1` as the molecule, how does the inhibition read?
Answer: -0.96%

Question: How did the inhibition turn out when `Cn1c(-c2nonc2N)nc2cnccc21` was run?
Answer: 2.23%

Question: How did the inhibition turn out when `Nc1ncnc2occ(-c3ccc(NC(=O)Nc4cc(C(F)(F)F)ccc4F)cc3)c12` was run?
Answer: 52% and 44.9%

Question: With `O=C(Nc1n[nH]c2nnc(-c3cccnc3)cc12)C1CC1` as the molecule, how does the inhibition read?
Answer: 3.03%

Question: How did the inhibition turn out when `COc1ccc2ncn(-c3cc(O[C@H](C)c4ccccc4C(F)(F)F)c(C(N)=O)s3)c2c1` was run?
Answer: -0.21%

Question: For `CCOc1ccc2c(-c3ccnc(Nc4cc(OC)cc(C(F)(F)F)c4)n3)cnn2n1`, which inhibition is on record?
Answer: 1.08%

Question: For `c1ccc(-c2n[nH]cc2-c2ccnc(-c3ccc(OCCn4ccnc4)cc3)c2)nc1`, which inhibition is on record?
Answer: 0.72%

Question: For `CCN1CCC(C(=O)Nc2n[nH]c3nnc(-c4cccc(F)c4F)cc23)CC1`, which inhibition is on record?
Answer: -1.22%

Question: For `Nc1nonc1-c1nc2cnccc2n1C1CC1`, which inhibition is on record?
Answer: 3.34% and 3.65%

Question: `O=C1Nc2ccccc2/C1=C1\CCc2cc(O)ccc21` was tested. Which inhibition did it give?
Answer: 4.17%

Question: `NC(=O)c1ccc2c(-c3ccnc(NCCCO)n3)c(-c3ccc(F)cc3)nn2c1` was tested. Which inhibition did it give?
Answer: 3.04%

Question: For `NS(=O)(=O)c1ccc(N/N=C2\C(=O)Nc3cccc(CCc4ccncc4)c32)cc1`, which inhibition is on record?
Answer: 0.75%

Question: For `FC(F)(F)CNc1nccc(-c2cnn3ncccc23)n1`, which inhibition is on record?
Answer: 4.71%

Question: `COc1ccc(-c2nn3ncccc3c2-c2ccnc(Nc3ccc(F)c(F)c3)n2)cc1` was tested. Which inhibition did it give?
Answer: 2.57%

Question: `c1cnn2ncc(-c3ccnc(NCCCN4CCOCC4)n3)c2c1` was tested. Which inhibition did it give?
Answer: 3.02%

Question: `COc1cc(Nc2ncc(-c3ccccc3)o2)cc(OC)c1` was tested. Which inhibition did it give?
Answer: 3.94%

Question: For `CCS(=O)(=O)c1ccc(OC)c(Nc2ncc(-c3cccc(C(C)=O)c3)o2)c1`, which inhibition is on record?
Answer: 1.14%

Question: `COC(=O)Nc1nc2ccc(Oc3ccc(NC(=O)Nc4cc(C(F)(F)F)ccc4F)cc3)cc2s1` was tested. Which inhibition did it give?
Answer: 2.85%

Question: Which inhibition does the source give for `COc1ccc(Nc2ncc(-c3ccccc3)o2)cc1OC` here?
Answer: 1.14%

Question: How did the inhibition turn out when `NS(=O)(=O)c1cccc(N/C=C2\C(=O)Nc3ccccc32)c1` was run?
Answer: 2.84%

Question: `COc1cc(N2CCN(C(C)C)CC2)ccc1Nc1nc(Nc2cccc3ncccc23)c2cc[nH]c2n1` was tested. Which inhibition did it give?
Answer: -0.51%

Question: With `COc1cc(N2CCN(C(C)C)CC2)ccc1Nc1nc(Nc2cccc(F)c2C(=O)O)c2cc[nH]c2n1` as the molecule, how does the inhibition read?
Answer: 1.52%

Question: `CN1CCC(C(=O)Nc2n[nH]c3nc(-c4ccc(O)cc4)c(Br)cc23)CC1` was tested. Which inhibition did it give?
Answer: 7.35% and 7.26%

Question: `O=C(O[C@H]1CN[C@H](C#Cc2cc3ncnc(Nc4ccc(OCc5cccc(F)c5)c(Cl)c4)c3s2)C1)N1CCOCC1` was tested. Which inhibition did it give?
Answer: 3.47%

Question: `CN(C)CCNC(=O)Nc1ccc(N(C)c2ccnc(Nc3ccc(CS(C)(=O)=O)cc3)n2)cc1` was tested. Which inhibition did it give?
Answer: 2.24%

Question: With `NS(=O)(=O)c1ccc(N/N=C2\C(=O)Nc3ccc(C(=O)NCc4ccncc4)cc32)cc1` as the molecule, how does the inhibition read?
Answer: 2.56%

Question: With `Fc1ccc(Nc2nccc(-c3c(-c4ccc(C(F)(F)F)cc4)nn4ncccc34)n2)cc1F` as the molecule, how does the inhibition read?
Answer: 2.9%

Question: For `CC1(C)CC(n2cnc(-c3ccc(F)cc3)c2-c2ccnc(N)n2)CC(C)(C)N1`, which inhibition is on record?
Answer: 2.44%

Question: `Cc1c2ccc(N(C)c3ccnc(Nc4cccc(S(N)(=O)=O)c4)n3)cc2nn1C` was tested. Which inhibition did it give?
Answer: 3.53%

Question: With `CN1CCC(n2cnc(-c3ccc(F)cc3)c2-c2ccnc(NCCO)n2)CC1` as the molecule, how does the inhibition read?
Answer: 3.15%

Question: How did the inhibition turn out when `CS(=O)(=O)CCNCc1ccc(-c2ccc3ncnc(Nc4ccc(OCc5ccccc5)cc4)c3c2)o1` was run?
Answer: 2.57%
